Source: PubChem BioAssay (several laboratories)
TRPM1 prom inh – inhibitors of MITF-driven TRPM1 promoter in melanoma cells; 330,000 tested, 0.83% active; inhibition, % at 12.5 µM; SK-MEL-5 TRPM1 promoter luciferase, 24 h;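 active = mean inhibition across replicates of 60% or more, whatever share of single replicates reaches that level; inconclusive = some that reach 60%, reason not given; inactive = mean inhibition across replicates below 60%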
Shn3 3UTR inh – reduces Shn3 3'UTR luciferase signal in osteoblasts; inhibition, % at 12.5 µM; Clone20 osteoblast Shn3 3'UTR firefly luciferase, 24 h; 360,000 tested, 0.52% active;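 active = mean inhibition of at least 75% with every replicate also reaching 75%; inconclusive = mean inhibition at least 75% but some replicate below; inactive = mean inhibition below 75%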;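 also: 0% = median of neutral control wells and 100% = pilot-screen positive control compound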
TROY signal inh – inhibitors of TROY-dependent NF-kB signaling. Q293 LMP1-TROYcd NF-kB luciferase reporter, 4 h. inhibition, % at 10 µM. 360,000 tested, 0.98% active. AID 1347056;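 active = compounds whose plate-normalised and pattern-corrected inhibition of the luciferase reporter signal at the single screening dose is 50% or more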
EBV LMP1 NFkB – Epstein-Barr LMP1 NF-kappaB reporter inhibition; LMP1-induced NF-kappaB luciferase reporter cells, luminescence; inhibition, % at 12.5 µM; 350,000 tested, 0.69% active; AID 504558; in the data active = inhibition above about 41%; inconclusive = no clear call, values can overlap the other calls;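 also: 0% = neutral control wells and 100% = reference inhibitor control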
TWEAK Fn14 block – TWEAK-Fn14 signaling inhibition | TWEAK-stimulated Fn14 reporter cells, luciferase luminescence, 8 h | 360,000 tested, 2% active | inhibition, % at 10 µM; in the data active = inhibition above about 50%
Peg3 prom inh – inhibitors of Peg3 promoter; HeLa PEG-Prom luciferase reporter, luminescence, overnight; inhibition, % at 20 µM; 360,000 tested, 1.7% active;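 active = inhibition of at least 50% at 20 µM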
An asterisk follows results filed as active; ? = inconclusive; / = no result given; ! = not confirmed by another sample. This is a sample that favours compounds with a hit; in the whole collection about 4.1% have one here.

SMILES	TRPM1 prom inh	Shn3 3UTR inh	TROY signal inh	EBV LMP1 NFkB	TWEAK Fn14 block	Peg3 prom inh
c1cnc2ccc3ncccc3c2c1	-2	-9	1	-2	0	-53
C[C@@H]1CCCCO[C@H](CN(C)Cc2ccc(C(F)(F)F)cc2)[C@H](C)CN([C@@H](C)CO)C(=O)c2cc(NC(=O)Cc3ccccc3)ccc2O1	/	15	28	-5	15	50*
Cc1ccc2nc(Nc3nc(-c4ccccc4)cc(=O)[nH]3)nc(C)c2c1	37	-9	/	-36	32	22
Oc1ccc(C[C@@H]2CNCCN2CCc2cc(C(F)(F)F)cc(C(F)(F)F)c2)cc1	1	-4	1	-10	-3	103*
COc1ccc(OC)c(S(=O)(=O)Nc2ccc(O)c3ccccc23)c1	30	9	12	12	-3	67*
CCOc1ccccc1Nc1nc(-c2sc(NC(=O)c3cccc(Cl)c3)nc2C)cs1	-18	-31	2	-24	64*	-93
COc1ccc(C(=O)O/N=C(\N)c2ccccc2)cc1	-44	-3	42	6	82*	31
CCOC(=O)c1c(-c2ccccc2)oc2ccc(OCC(O)CNCCN(C)C)cc12 (stereo not drawn)	66*	15	-71	5	-81	100*
COc1ccc(NC(=O)Nc2ccc(F)c(F)c2)c(OC)c1	74*	3	-30	67*	-21	-47
O=C1NC(=O)C(=Cc2ccc(Cl)cc2Cl)S1	-24	-59	54*	-4	30	-148
O=C(COC(=O)/C(=C/c1cccs1)c1cccs1)NC(c1ccccc1)c1ccccc1	71*	16	11	-3	31	26
CN(C)c1ccc(C=c2c3cc([N+](=O)[O-])ccc3n3c2cc(-c2ccccc2)[n+]3C)cc1	95*	86*	43	18	76*	106*
CCOC(=O)C1(CCOc2ccccc2)CCN(Cc2cccc(OC)c2OC)CC1	5	69	5	17	3	23
Cc1nnc(NC(=O)C2CC(=O)N(c3ccccc3)C2)s1 (stereo not drawn)	4	5	2	1	6	15
C=CC[C@@H](CC(=O)N(CCO)Cc1ccccc1)C(=O)N[C@H](COC(=O)[C@@H](CC=C)Cc1ccc(F)cc1)Cc1c[nH]c2ccccc12	-3	7	36	-4	51*	55*
C=CCNC(=O)/C(C#N)=C/c1c(N2CCN(c3ccc(OC)cc3)CC2)nc2c(C)cccn2c1=O	15	7	-9	10	4	23
COc1cccc(NC(=O)CSc2nnc(-c3cc(C)n(-c4ccccc4)c3C)o2)c1	17	34	36	26	89*	-77
Oc1c(N=NC(=S)Nc2ccccc2F)c2ccccc2n1Cc1ccccc1F	18	31	18	48*	13	9
COc1cc(N(C)C)ccc1C=c1c2ccccc2n2c1cc(-c1ccccc1)[n+]2C	110*	95*	58*	2	88*	100*
O=C(O)C1(Nc2ccccc2Cl)CCCC1	10	93*	-1	1	4	12
COc1ccc(C(=O)NCCc2ccc(F)cc2)cc1OC	-13	0	-24	-13	-3	-49
c1ccc(-n2ncc3c(N4CCCCC4)ncnc32)cc1	16	9	71*	41*	95*	-3
Cc1nc2ccccc2n1CC(O)COc1ccc(Br)cc1 (stereo not drawn)	4	64	2	9	33	1
CC(=C\c1ccccc1)/C=C1/SC(=S)N(CCCC(=O)O)C1=O	44	9	60*	22	20	22
COCCN(C(=O)/C=C/c1ccccc1)c1nnc(-c2cccnc2)s1	11	15	2	2	0	17
SMILES	TRPM1 prom inh	Shn3 3UTR inh	TROY signal inh	EBV LMP1 NFkB	TWEAK Fn14 block	Peg3 prom inh
COc1ccccc1CNC(=O)CCCc1cn(C)c2ccccc12	1	8	-12	-3	3	3
O=C1c2ccccc2C(Nc2ccc3c(c2)OCCO3)N1c1ccccn1 (stereo not drawn)	10	6	46	18	63*	32
CC[n+]1ccc(/C=C2\Sc3ccccc3N2CCCS(=O)(=O)[O-])c2ccccc21	8	67	22	-5	6	8
COc1cc2c(cc1OC)C(c1cc(Br)ccc1F)N(C(=O)CCl)CC2 (stereo not drawn)	98*	98*	-13	-10	29	102*
N#C/C(=C/c1ccc(C(=O)O)cc1)C(=O)Nc1ccccc1	-11	15	2	4	-11	-8
O=C(COc1ccc([N+](=O)[O-])cc1)NCc1cccnc1	-8	-8	-3	-9	15	13
O=C(CCc1ccccc1O)N/N=C/c1ccc(Sc2cccc3cccnc23)o1	3	35	-8	11	109*	7
CC(C)(O)C(=O)NNC(=S)Nc1cccc(C(F)(F)F)c1	-2	11	1	-6	1	14
Cc1ccc(S(=O)(=O)N2C[C@@H](C)[C@]3(C2)[C@H](O)[C@H](OC(=O)Nc2c(C)noc2C)C[C@H]2C(=O)N(c4ccccc4)C(=O)[C@H]23)cc1	/	-20	-6	-9	-4	-3
CCC(C)(C)NC(=O)CN(Cc1ccccc1)C(=O)CCC(=O)Nc1nccs1	3	3	14	1	-1	7
O=C(NCCOc1ccccc1)c1ccc2c(c1)OCO2	59	-4	63*	66*	94*	41
CN(C)CC(C)(C)CNS(=O)(=O)c1ccc(OC(F)(F)F)cc1	1	35	4	47*	1	8
CN(C)CCCn1c(=O)n(CCc2ccccc2)c(=O)c2c3c(sc21)CCCCC3	53	18	-63	3	-34	101*
Cc1nnc(SCC(=O)Nc2cccc(S(=O)(=O)N3CCCC3)c2)n1C1CC1	/	9	6	-2	-12	5
Cc1ccsc1-c1nc(CSCC(=O)N2CCN(c3ccccc3)CC2)c(C)o1	13	10	-1	81*	10	9
N=c1oc2ccccc2cc1C(=O)Nc1ccc(F)cc1	8	-61	-81	-27	62*	-88
CCCCC(=O)NC(c1cccc([N+](=O)[O-])c1)c1ccc2cccnc2c1O (stereo not drawn)	57	89*	13	50*	13	58*
CC(C)CN(C(=O)COC(=O)c1cnc(Cl)c(Cl)c1)c1c(N)n(Cc2ccccc2)c(=O)[nH]c1=O	4	4	28	-2	15	85*
COc1cc2c3nnc(-c4ccccc4)c-3cn(Cc3ccc(F)cc3)c2cc1OC	27	26	-6	0	-36	46
Cc1ccccc1C(=O)N1CCC(n2nccc2NC(=O)CCOc2ccccc2)CC1	-12	-22	-25	4	-9	-20
